Max dye-equivalent concentration data for 29 molecules are collected here from PubChem BioAssay AID588 (National Center for Advancing Translational Sciences (NCATS), 2007).

The campaign covered roughly 59,000 compounds. About 25 (0.04%) were called active. The rule behind the calls is not given here. For the sample, actives were picked, then their nearest neighbours and some compounds at random.

This experiment is described as follows: qHTS Assay for Spectroscopic Profiling in Resorufin Spectral Region. The conditions noted are these: Compound fluorescence, resorufin region 547/598 nm, buffer. The source says:
NIH Molecular Libraries Screening Centers Network [MLSCN] NIH Chemical Genomics Center [NCGC] […] Occasionally, the artifactual effect may originate from the compound#s own spectral or other biophysical properties which generally tend to track its assay concentration. Pre-screening/profiling the library with respect to the compounds# spectral properties should help one exclude false positives early on. While the most informative fluorescent profiling data set is obtained by performing a full excitation and emission scan of each well by using a monochromator-based plate reader, such an approach is practical only on a very limited scale as scanning each well requires long time. An alternative approach, applied here, is to perform plate reader scans using selected excitation and emission wavelength pairs to generate a multidimensional relational database that correlates compound concentration and the respective relative fluorescence intensity at a given wavelength set. A standard curve of resorufin present on each plate as six-point concentration series, was used to compute a normalized fluorescence response, termed dye-equivalent concentration, for each compound at each concentration.
NCGC Assay Protocol Summary: Buffer: 100 mM Tris buffer, pH 8.0 Dye standard plate: The wells in columns 1 through 4 of a Kalypsys polypropylene 1536-well compound plate were filled with standard solutions of fluorophore corresponding to the spectral region of interest. Solutions of resorufin were placed in the following wells: M1, N1: 3 mM, M2, N2: 300 uM, M3, N3: 30 uM, M4, N4: zero (DMSO), O1, P1: 3 uM, O2, P2: […], O3, P3: 300 nM, O4, P4: zero (DMSO). Assay Steps: Six uL of buffer were dispensed to 1536-well Greiner black plates. Compounds and dye standards (23 nL) were transferred via Kalypsys PinTool. The plates were incubated for 15 min at room temperature, and then read on ViewLux (Perkin-Elmer) High-throughput CCD imager using 547 nm and 598 nm excitation and emission filter set. Keywords: NIH Roadmap, MLSCN, MLI, MLSMR, qHTS, NCGC, Resorufin, Fluorescent Profiling.
A general note: In qHTS, concentration-response curves come from the screen itself.
Consider `O=C(NCCCN1CCOCC1)c1cc(-c2ccc(Cl)cc2)on1`, for which the max dye-equivalent concentration entry is “inactive”.

As for `O=C(CN1CCOCC1)Nc1ccc(NC(=O)CN2CCOCC2)c(Cl)c1`, the max dye-equivalent concentration result is “inactive”.

Regarding `NS(=O)(=O)c1cc(Cl)c(Cl)c(S(N)(=O)=O)c1`, the max dye-equivalent concentration entry is “inactive”.

For the molecule `CN(C)CCNC(=O)C(C(=O)c1ccccc1)n1ccccc1=O` (centres undefined), the max dye-equivalent concentration entry is “inactive”.

Take `COc1cc2[nH]c(=O)n(CCC(=O)NC3CCN(Cc4ccccc4)CC3)c(=O)c2cc1OC`: the max dye-equivalent concentration result is “inactive”.

Take `O=C(Nc1cnn(Cc2ccc(Cl)cc2)c1)C1CCCC1`: the max dye-equivalent concentration entry was “inactive”.

Take `CCC(=O)N(Cc1cc2cc(OC)ccc2[nH]c1=O)c1ccccc1C`: the max dye-equivalent concentration result is “inactive”.

Take `CCN(c1ccccc1)S(=O)(=O)c1cccc(C(=O)O)c1`: the max dye-equivalent concentration entry is “inactive”.

For `Nc1nc2c(ncn2[C@H]2CC[C@@H](CO)O2)c(=O)n1C(=O)c1ccccc1`, the max dye-equivalent concentration entry is “inactive”.

On to `Cc1c(S(=O)(=O)O)ccc(N=Nc2c(O)c(C(=O)O)cc3ccccc23)c1Cl`, for which the max dye-equivalent concentration result is “inactive”.

Regarding `CN1CCN2c3ccccc3Cc3ccccc3[C@@H]2C1`, the max dye-equivalent concentration result is “inactive”.

As for `COc1ccc(CCNC(=O)c2ccc3c(c2)NC(=O)C(N2CCOCC2)S3)cc1OC` (centres undefined), the max dye-equivalent concentration entry was “inactive”.

As for `O=C(NCCN=C1NS(=O)(=O)c2ccccc21)c1ccc(S(=O)(=O)N2CCOCC2)cc1`, the max dye-equivalent concentration result is “inactive”.

As for `COc1ccccc1N1CCN(C(=O)c2c(-c3c(Cl)cccc3Cl)noc2C)CC1`, the max dye-equivalent concentration result is “inactive”.

As to `O=C(Nc1ccccc1)c1cccnc1Nc1ccccc1`, the max dye-equivalent concentration result was “inactive”.

In the case of `Cc1ccc(CNC(=O)C2CC(=O)N(C3CCCCCCC3)C2)cc1` (centres undefined), the max dye-equivalent concentration entry was “inactive”.

As for `Cc1cc(C)cc(OCc2nnc(SCC(=O)OC3CCCCC3)o2)c1`, the max dye-equivalent concentration entry was “inactive”.

On to `COC(=O)c1ccc(NC(=O)CSc2nnc(CNc3ccc(OC)cc3)n2C)cc1`, for which the max dye-equivalent concentration entry was “inactive”.

For `CC(=O)OCc1cc(=O)n(C)c(=O)n1C`, the max dye-equivalent concentration result is “inactive”.

Regarding `COc1ccc(CC(NC(C)=O)C(=O)NC2CCN(C(=O)Nc3ccc(C#N)cc3)CC2)cc1OC` (centres undefined), the max dye-equivalent concentration result was “inactive”.

As for `COc1ccc(-n2c(=O)c(-c3cn(C)c4ccccc34)nc3cnc(OC)nc32)cc1`, the max dye-equivalent concentration entry is “inactive”.

For `Cn1c(SCc2c(F)cccc2Cl)nnc1-c1cnccn1`, the max dye-equivalent concentration result is “inactive”.

Regarding `COCCNC(=O)C(c1ccc(C)o1)N(Cc1cccs1)C(=O)c1snc(C(N)=O)c1N` (centres undefined), the max dye-equivalent concentration entry is “inactive”.

For the molecule `CCCC(=O)Nc1cc(OCC)c(NC(=O)NC2CCCCC2)cc1OCC`, the max dye-equivalent concentration entry is “inactive”.

Consider `CCNc1ncc2nc(CCc3ccccc3)c(=O)n(-c3ccc(OC)cc3)c2n1`, for which the max dye-equivalent concentration entry is “inactive”.

As to `COc1cccc(OCC(O)CN2CCN(CCO)CC2)c1` (centres undefined), the max dye-equivalent concentration result is “inactive”.

Take `COc1ccc2c(CC(=O)Nc3nnc(C4CC4)s3)coc2c1`: the max dye-equivalent concentration entry was “inactive”.

Take `O=C1[C@@H]2C(Cc3ccc(O)cc3)NC3(C(=O)Nc4ccc(F)cc43)[C@@H]2C(=O)N1c1ccc(F)cc1` (some centres undefined): the max dye-equivalent concentration entry was “inactive”.

Consider `CN(C(=O)CSc1nnnn1-c1ccccc1)C1CCCCC1`, for which the max dye-equivalent concentration result is “inactive”.
